# The list is not random: actives were taken first. Their share in the collection is about 1.2%.
# p53null 39C kill – selectivity test: cytotoxicity in p53 null cells, nonpermissive temperature | hit rate 0.97% among 55,000 | H1299 p53-null (neo) cells, 39C, ATPlite viability, 24 h | AID 904 | Potency, µM (series often up to 46.1 µM), for inactives: at the highest dose activity, negative = cell killing, hits mostly cytotoxic;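 also: 0% = DMSO only and -100% = full killing by 100 µM tamoxifen; nearly all actives have a fitted effect of over 50% in size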
#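 Luminescent ATP signal reported cell survival after H1299 lines (neo, p53 null; or p53 A138V) received up to 46 uM compound and 24 hr incubation at 39C.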
# FH mod – Identification of activators of human fumarate hydratase by quantitative high-throughput screening; FH coupled MDH/diaphorase resazurin fluorescence, 15 min; Potency, µM (titrated, usually from 79.9 µM), for inactives: at the top dose activity change, negative = inhibition, hits mostly inhibitors; AID 1347055, 2019; hit rate 0.22% among 54,000; also: the screen sought activators but most active calls are inhibition curves; nearly all actives have a fitted effect of over 45% in size
# Target sequence (P07954 whole entry, looked up): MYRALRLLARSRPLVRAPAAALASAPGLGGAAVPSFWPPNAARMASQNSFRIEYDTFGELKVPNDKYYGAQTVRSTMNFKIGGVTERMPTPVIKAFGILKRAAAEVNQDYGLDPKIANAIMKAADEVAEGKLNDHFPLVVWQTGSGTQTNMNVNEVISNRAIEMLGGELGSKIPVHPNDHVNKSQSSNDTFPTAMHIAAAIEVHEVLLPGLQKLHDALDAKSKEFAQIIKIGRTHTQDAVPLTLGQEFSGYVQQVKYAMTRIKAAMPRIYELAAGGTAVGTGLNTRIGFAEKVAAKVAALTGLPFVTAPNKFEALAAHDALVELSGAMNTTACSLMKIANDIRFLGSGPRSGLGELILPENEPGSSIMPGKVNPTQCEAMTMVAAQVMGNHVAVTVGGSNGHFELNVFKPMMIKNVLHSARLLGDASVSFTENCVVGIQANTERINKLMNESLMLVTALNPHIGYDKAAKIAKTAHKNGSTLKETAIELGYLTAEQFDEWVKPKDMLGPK
# p53null 32C tox – selectivity test: cytotoxicity in p53 null cells, permissive temperature; Potency, µM (series often up to 46.1 µM), without a hit: at the highest dose activity change, negative = cytotoxicity, usual class: cytotoxic; H1299-neo p53 null cells, ATP luminescence, 24 h, 32C; hit rate 0.62% among 55,000; AID 903;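 also: 0% = DMSO only and -100% = full killing by 100 µM tamoxifen; nearly all actives have a fitted effect of over 55% in size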
#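 H1299-neo (p53 null) cells, 600/well, treated 24 h at 32C with compound up to 46 uM; ATPlite luminescence viability, normalized to DMSO and 100 uM tamoxifen; AC50 by Hill fit.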
# Starred values were filed as active, the others as inactive; u = inconclusive; x = not tested or not shown; ! = repeats disagree; [ ] = another dose, or the depositor's remark. Calls follow the shape of the dose curve; as a rule, active = well fitted curve in the direction sought with a large enough effect; inconclusive = small, poorly fitted or top-dose-only effect, or another doubt; inactive = no such curve, though single readings can be large; an effect the other way counts as inactive or inconclusive. Unless noted, % is scaled to controls: 0 for no effect and ±100 for the full control effect; potency is read from the fitted curve at half-maximal effect.
SMILES,p53null 39C kill,FH mod,p53null 32C tox
COc1cccc(CN(C(=O)CC(C)(C)C)C2CC(C(=O)N3CCNCC3)N(Cc3ccc4c(c3)OCO4)C2)c1 (stereo unspecified),x,-12%,x
Fc1ccc(Cc2cn3cc(-c4ccc(F)cc4)nc3s2)cc1,u,-3%,u
CNc1nc(Cc2ccccc2)nc2c1CCNC[C@@H]2C,x,1%,x
O=C(Nc1nnc(SCC(=O)N2CCCc3ccccc32)s1)c1ccccc1,x,x,7.9µM*
Fc1cc(-c2cccc3ncc(-c4cnn(C5CCNCC5)c4)nc23)cc(F)c1CN1CCOCC1,x,3%,x
O=S(=O)(Nc1ccc(O)c(Sc2nc3ccccc3s2)c1)c1cccc2ccccc12,14%[1.84 µM],x,x
C=C1CO[C@@]2(O[C@H]3CC4C5CC=C6C[C@@H](O)C[C@@H](O[C@@H]7OC[C@H](O)[C@H](O[C@@H]8OC[C@@H](O)[C@H](O)[C@H]8O)[C@H]7O[C@@H]7O[C@@H](C)[C@H](OC(C)=O)[C@@H](OC(C)=O)[C@H]7OC(C)=O)[C@]6(C)C5CC[C@]4(C)[C@@H]3[C@@H]2C)[C@@H](O)[C@H]1OC1OC(C)C(O)C(O)C1O (stereo partly specified),x,-3%[13.5 µM],x
Cn1ncc(Cl)c1-c1cc(C(=O)N[C@H](CN)Cc2cccc(F)c2)sc1Cl,x,-2%,x
CCOc1ccc(CNC(=O)CSc2nnc(C)c3c(C)n(-c4ccccc4)nc23)cc1,25µM*,-16%,22%
O=C(OCC1=C[C@@H](O)[C@@H]2C=CO[C@@H](O[C@@H]3O[C@H](CO)[C@@H](O)[C@H](O)[C@H]3O)[C@H]12)c1ccc(O)cc1,x,2%[53.3 µM],x
CCOC(=O)c1[nH]c2ccccc2c1NC(=O)c1ccccc1OC,16µM*,u,7%
COc1ccccc1Nc1c2c(nc3ccc(NC(=O)/C=C/c4cccc(OC)c4OC)cc13)CCCC2,u,-20%,-10%
C=C(C)[C@H]1CC[C@]2(C(=O)O)CC[C@]3(C)C(CCC4[C@@]5(C)CCC(=O)C(C)(C)C5CC[C@]43C)C12 (stereo partly specified),x,-10%[53.3 µM],x
O=C(Nc1ccc2nc(-c3ccco3)[nH]c2c1)c1cccs1,10µM*,x,7.1µM*
O=C1c2[nH]nc(-c3ccccc3O)c2C(c2cccc(OCc3ccccc3)c2)N1CCCO (stereo unspecified),29%,6%,32%
C=CC(C)(O)CC/C=C(\C)COC1O[C@H](CO)[C@@H](O)[C@H](O)[C@H]1O (stereo partly specified),x,-25%[53.3 µM],x
C=C1CCC(OC(C)=O)C2(C)CC3OC(=O)C(C)=C3CC12 (stereo unspecified),x,8%,x
CCOc1ccc(/C=C/c2nc3ccccc3n2S(=O)(=O)c2ccc(Br)cc2)cc1,7.9µM*,2%,13µM*
COc1ccc(OC)c2sc(N3CCN(C(=O)C(C)(C)C)CC3)nc12,11µM*,-3%,13µM*
CCNC(=O)Nc1ccc(Oc2ncnc(N)c2C=NOC)cc1Cl,x,8%[53.3 µM],x
CC(C)c1ccc(C2=CC(c3cccc(Cl)c3)n3ncnc3N2)cc1 (stereo unspecified),7%,-5%,8%
CCN(CC)c1cc(C)c2cc(NC(=O)/C=C/c3cc(OC)c(OC)c(OC)c3)ccc2n1,22µM*,u,u
Cc1ccc(C(Nc2ccccn2)c2ccc3cccnc3c2O)cc1 (stereo unspecified),4µM*,14%,u
C=CC1C(OC2OC(CO)C(O)C(O)C2O)OC=C2C(=O)N3C(C(=O)O)Cc4c([nH]c5ccccc45)C3CC21 (stereo unspecified),x,11%[53.3 µM],x
Cc1ccc(OCC(=O)Nc2cccc(C(=O)OCc3cc(=O)n4c(C)csc4n3)c2)cc1,u,-17%,-23%
SMILES,p53null 39C kill,FH mod,p53null 32C tox
CCOc1ccc(C(=O)Nc2onc3c2CCCC3)cc1,4µM*,-6%,6.3µM*
COc1c2occc2cc2ccc(=O)oc12,x,6%[53.3 µM],x
CCOC(=O)c1ccc(NC(=O)Nc2ccc3c(c2)OCCO3)cc1,-4%,x,-5%
NC1CCC(Nc2nc(Nc3ccc(C(=O)N4CCCCC4)cc3)c3ncn(-c4cccc(F)c4)c3n2)CC1 (stereo unspecified),x,12%[53.3 µM],x
CCOc1ccc2nc(SCCN3CCOCC3)[nH]c2c1,x,0%,x
O=C1c2ccccc2-c2nc3nnnn3nc21 (tested in a mixture with another compound),x,0.89µM*,x
CC/C=C\C/C=C\C/C=C\CCCCCCCC(=O)OCC(O)COC1OC(CO)C(O)C(O)C1O (stereo unspecified),x,-4%[53.3 µM],x
CCOC(=O)c1cnn(-c2ccccc2)c1NC(=O)c1cc2nc(-c3ccco3)cc(C(F)(F)Cl)n2n1,x,4%,x
CC(C)OCCCN1C(=O)c2[nH]nc(-c3ccccc3O)c2C1c1ccc(OCc2ccccc2)cc1 (stereo unspecified),13µM*,u,48%
COc1ccc(S(=O)(=O)Nc2cccnc2Nc2ccc(O)cc2)cc1,x,2%,x
COc1ccc(Nc2c3c(nc4ccc(NC(=O)/C=C/c5cccc(OC)c5OC)cc24)CCCC3)cc1OC,3.2µM*,-19%,10µM*
COc1ccc(-c2nc(Cn3c(SCc4cccc(Cl)c4)nc4ccncc43)c(C)o2)cc1,u,-16%,-14%

# High-throughput results (PubChem BioAssay)
